OPRM1-OPRD1 inv: mu-delta opioid heterodimer inverse agonism; P35372+P41143; cell-based MOR-DOR heterodimer luminescence; inhibition, % at 9.3 µM; hit rate 0.21% among 340,000; AID 504357; in the data active = inhibition above about 22%, passing the limit was not always enough;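 note: 0% = cells with DMSO and 100% = wells without cells with DMSO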
HTR5A inv ctr: inverse agonist of human HTR5A in OPRM1-OPRD1 counter-screen. P47898. HTR5A cell line, luminescence, inverse agonism. inhibition, % at 9.3 µM. hit rate 0.083% among 340,000. AID 504634; in the data active = inhibition mostly above about 23%, no sharp cut-off; inactive = mostly below about 18%;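 note: 0% = cells with DMSO and 100% = no-cell wells with DMSO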
Target sequence (P47898 whole entry, looked up): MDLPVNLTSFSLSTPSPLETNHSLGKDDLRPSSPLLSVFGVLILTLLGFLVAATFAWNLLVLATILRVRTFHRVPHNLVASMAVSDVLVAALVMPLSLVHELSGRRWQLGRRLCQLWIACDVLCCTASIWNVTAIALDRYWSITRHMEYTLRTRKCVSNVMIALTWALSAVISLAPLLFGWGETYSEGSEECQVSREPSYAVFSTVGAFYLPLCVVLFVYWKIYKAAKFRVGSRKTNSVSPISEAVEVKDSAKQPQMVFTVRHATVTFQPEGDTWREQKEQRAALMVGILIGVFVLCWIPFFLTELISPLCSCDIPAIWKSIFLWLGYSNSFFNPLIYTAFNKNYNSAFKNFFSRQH
HTR5A ag: activates human HTR5A in OPRM1-OPRD1 agonist counter-screen. HTR5A agonist assay, luminescence, cell-based. activation, % at 9.3 µM. hit rate 0.61% among 340,000; in the data active = activation mostly above about 9.5%, no sharp cut-off; inactive = mostly below about 7.6%;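 note: 0% = cells with vehicle only and 100% = reference agonist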
MOR-DOR ag: agonists of human mu-delta opioid receptor heterodimerization | P35372+P41143 | cells, OPRM1-OPRD1 heterodimerization, luminescence | activation, % at 9.3 µM | hit rate 0.3% among 340,000 | AID 504326;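 note: 0% = vehicle-treated cells and 100% = reference agonist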
MOR-DOR ag conf: OPRM1-OPRD1 heterodimer agonism, confirmation; cells, MOR-DOR heterodimerization, luminescence complementation; hit rate 45% among 830; shares compounds with MOR-DOR ag; activation, % at 9.3 µM;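 note: 0% = vehicle-treated cells and 100% = reference agonist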
HTR5A ag ctr2: activates human HTR5A in OPRM1-OPRD1 agonist counter-screen; HTR5A agonist counterscreen, cell luminescence; shares compounds with MOR-DOR ag; hit rate 8% among 830; activation, % at 9.3 µM; in the data active = activation above about 17%;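 note: 0% = vehicle-treated cells and 100% = reference agonist response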
Numbers without * were called inactive; i = inactive; x = no result given. Most compounds without a hit are left out; they make up all but 1.1% or so of the library. Cut-off read from the data, not from the text of the source, unless noted: active = activation above about 18%; inactive = the rest.

SMILES | OPRM1-OPRD1 inv | HTR5A inv ctr | HTR5A ag | MOR-DOR ag | MOR-DOR ag conf | HTR5A ag ctr2
Cn1ccnc1SCCNC(=O)CCc1nnc(CCc2ccccc2)o1 | -9 | 3 | -1 | 1 | x | x
CCOc1ccccc1C1NC(=O)CCC1[N+](=O)[O-] (configuration not stated) | 12 | 9 | -2 | -3 | x | x
COc1ccc(C2Nc3ccccc3C(=O)N2Cc2ccco2)cc1COc1ccc(F)cc1 (configuration not stated) | -205 | -20 | 0 | 38* | 26* | -1
CN(C)C(CNC(=S)Nc1ccc(F)cc1)c1cccnc1 (configuration not stated) | i | 9 | 2 | 112* | -2 | -3
C/C(CC(=O)Nc1cc(Cl)ccc1Cl)=N\NC(=O)c1ccccc1Br | 16 | -10 | 4 | -4 | x | x
NC(N)=N/N=C/c1cc([N+](=O)[O-])ccc1O | 10 | 21 | 0 | -2 | x | x
Cc1ccc(C)c(N2CCN(S(=O)(=O)c3ccc(-c4ccc(=O)[nH]n4)o3)CC2)c1 | -108 | -1 | 5 | 20* | 16 | 3
CCOC(=O)C1=C(COC(=O)Cc2ccc(OC)c(OC)c2)NC(=O)NC1C (configuration not stated) | 3 | 7 | -3 | -1 | x | x
O=C1OCCC1Sc1nnc(-c2ccccc2Cl)n1Cc1ccccc1 (configuration not stated) | -10 | -20 | 7 | 2 | x | x
COc1cccc(N2CCN(c3ncnc4c3cnn4-c3ccc(C)cc3C)CC2)c1 | -130 | 4 | -2 | 23* | 27* | 15
COc1ccc(C2/C=C\CN(C(=O)Nc3ccc(C(F)(F)F)cc3)CC(=O)N2Cc2ccc(F)cc2)cc1 (configuration not stated) | -318 | -50 | 20* | 58* | 0 | -3
O=C1C(=O)N(CCS(=O)(=O)c2ccccc2)c2ccc(Cl)cc21 | 3 | -2 | 1 | -1 | x | x
CCCC(c1nnnn1Cc1cccs1)N1CCN(C)CC1 (configuration not stated) | 9 | -2 | 1 | -2 | x | x
COCCN(C(=O)CNC(=O)c1ccco1)C(C(=O)NC1CCCC1)c1ccc(OC)c(OC)c1 (configuration not stated) | 3 | 4 | -2 | -1 | x | x
Nc1nc(SCC(=O)Nc2ccccc2)nc2nc3c(cc12)CCCC3 | -194 | -52 | 9 | 35* | 7 | 5
COCCCn1c(N)c(-c2nc3ccccc3n2C)c2nc3ccccc3nc21 | i | 5 | -2 | 117* | 142* | -1
CCc1cccc(N(CC(=O)NC2CCCCC2)C(=O)c2csnn2)c1 | -7 | -23 | 6 | 1 | x | x
CS(=O)(=O)NNC(=O)c1csc(Cc2c(Cl)sc3ccc(Cl)cc23)n1 | 11 | -11 | 3 | -2 | x | x
Cc1ccc(C)c(CN2C(=O)c3ccccc3S(=O)c3ccc(C(=O)N4CCN(c5ccccn5)CC4)cc32)c1 (configuration not stated) | -126 | -29 | 1 | 27* | 14 | 7
Cc1cc(C)cc(NC(=O)Cn2nnc(C(=O)NCCc3ccccc3)c2N)c1 | -104 | -6 | 7 | 21* | 12 | 8
COc1ccc(NC(=O)CSc2nncn2N)c(OC)c1 | 4 | -17 | 1 | -1 | x | x
S=c1nc(NCCc2ccccc2Cl)c2ccccc2[nH]1 | -108 | -20 | 5 | 23* | 12 | 8
O=C(COC(=O)COc1ccc(Cl)cc1Cl)NC1CCCCCC1 | -9 | -23 | 10 | 2 | x | x
CC[C@]12c3[nH]c4cc(-c5ccco5)ccc4c3CCN1C(=O)[C@@H](CC(=O)NCC13CC4CC(CC(C4)C1)C3)C[C@@H]2C(=O)N1CCN(C(=O)C2CC2)CC1 | 5 | -16 | 5 | -1 | x | x
CC(C)N(Cc1ccccc1)C(=O)CN1c2cccc3cccc(c23)S1(=O)=O | -94 | -6 | 2 | 19* | 1 | 2
COc1ccc(S(=O)(=O)O/N=C2\CCSc3ccc(C)cc32)cc1 | -21 | -7 | -2 | 5 | x | x

High-throughput results from PubChem BioAssay.
